Mtb MenB inh: inhibitors of Mycobacterium tuberculosis MenB enzyme | inhibition, % (concentration not given with the values) | hit rate 0.43% among 100,000 | P9WNP5 | MenB enzyme assay, absorbance read-out | AID 540299; in the data active = inhibition above about 21%, passing the limit was not always enough
Target sequence (P9WNP5 whole entry, looked up): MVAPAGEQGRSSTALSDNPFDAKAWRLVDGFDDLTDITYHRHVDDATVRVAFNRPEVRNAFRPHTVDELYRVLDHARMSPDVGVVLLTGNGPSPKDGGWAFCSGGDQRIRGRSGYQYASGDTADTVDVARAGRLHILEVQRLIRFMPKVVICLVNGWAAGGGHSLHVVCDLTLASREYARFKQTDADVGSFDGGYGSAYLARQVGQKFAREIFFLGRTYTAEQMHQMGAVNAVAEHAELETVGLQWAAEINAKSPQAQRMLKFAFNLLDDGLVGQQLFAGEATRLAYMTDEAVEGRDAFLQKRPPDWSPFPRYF
MbtI inh: MbtI salicylate synthase inhibition; P9WFX0; purified MbtI enzyme, fluorescence intensity read-out; inhibition, % (test concentration not listed); hit rate 0.89% among 100,000; AID 493033; in the data active = inhibition mostly above about 56%, no sharp cut-off; inactive = mostly below about 77%
PV pol inh: inhibitors of poliovirus RNA polymerase binding and polymerization | poliovirus polymerase elongation, fluorescence polarization; hits give low values | % elongation, % (compound at 16.7 µg/mL) | hit rate 0.66% among 150,000 | P03300; in the data active = % elongation below about 90%
Of the large screens only hits and unclear results are named; the others gave an inactive call. This is a sample that favours compounds with a hit; in the whole collection about 1.5% have one here.

CSc1nc2nc(N)nc(N)c2s1	none (no result: MbtI inh)
CN(Cc1ccc(Cl)c(Cl)c1)c1ccc(S(N)(=O)=O)cn1	none
CN(C)/C=N/c1nnc(SCC(=O)c2ccc(Cl)cc2)s1	none
O=C(OCC(=O)N1CCc2ccccc2C1)c1ccccc1	PV pol inh 84
CC(=O)c1ccc(NC(=O)C2=CC(c3ccc4c(c3)OCO4)=NS(=O)(=O)N2C)cc1	none (no result: Mtb MenB inh, MbtI inh)
Cc1snnc1C(=O)Oc1ccccc1-c1nnco1	PV pol inh 78.0
COc1ccc(CNc2nccs2)cc1OC	Mtb MenB inh 28.8
COc1ccc(C(=O)n2ncc(C#N)c2N)cc1	none
Cc1ccccc1C(=O)Nc1cccc(NC(=O)c2ccc(C(C)(C)C)cc2)c1	none (no result: Mtb MenB inh, MbtI inh)
CC(C)C(C(=O)O)N1C(=O)c2ccccc2C1=O (stereo not given)	none (no result: MbtI inh)
O=C(CSc1nc2ccccc2s1)c1ccc[nH]1	PV pol inh 58
CCNc1nc(NCC)n2c(SCC(=O)c3cccs3)nnc2n1	none (no result: MbtI inh)
CN(C)Cc1nc2ccccc2c(=O)n1Cc1nc(-c2cc3ccccc3o2)cs1	none
CCC(N)C12CC3CC(CC(C3)C1)C2 (stereo not given)	PV pol inh 86 (no result: MbtI inh)
O=C(Nc1ccc(Cl)c(Cl)c1)N(Cc1ccccc1)Cc1ccccc1	none (no result: MbtI inh)
O=C(CSC1=NCCN1)C1COc2ccccc2O1 (stereo not given)	Mtb MenB inh 84.0
c1ccc(CSc2ncccn2)cc1	MbtI inh 60
CN1/C(=C/P(=O)(N(C)C)N(C)C)C(C)(C)c2ccccc21	none
CCNc1ncnc2c1nnn2CC	MbtI inh 86
Nn1c(Cc2cccc3ccccc23)n[nH]c1=S	none (no result: MbtI inh)
NC(=O)CSc1nc2ccccc2s1	MbtI inh 82
NNC(=O)c1cncn1-c1ccccc1	none
COC(=O)c1c(-c2cccs2)csc1NC(=O)c1cccc(Cl)c1	PV pol inh 82.0 (no result: Mtb MenB inh, MbtI inh)
Cc1cccc(-c2nnc(SCC(=O)OC(C)C)n2C)c1	none
CN1CSC2=C(C#N)C(c3ccccc3)CC(=O)N2C1 (stereo not given)	MbtI inh 86
CCCOC(=O)c1c(NC(=O)CSc2nc(-c3ccco3)cc(C(F)(F)F)n2)sc(C(=O)N(C)C)c1C	none
O=C(O)C1C2C=CC(C2)C1C(=O)NCc1cccs1 (stereo not given)	Mtb MenB inh 23
CCCCN(C(=O)c1cn(-c2ccc(OC)cc2)c(=O)c2ccccc12)C1CCN(C(C)=O)CC1	none
COc1ccc(-c2nc3ccccc3c(C(N)=O)c2C)cc1	none
CCCOC(=O)c1c(NC(=O)C(C)Sc2nc(-c3ccccc3)cc(C(F)(F)F)n2)sc(C(=O)N(C)C)c1C (stereo not given)	none (no result: Mtb MenB inh, MbtI inh)
Clc1nnc(-c2ccccc2)c(-c2ccccc2)n1	none
COC(=O)NCCSc1nnnn1-c1ccccc1	Mtb MenB inh 30.7
NC(=O)CN1c2cccc3cccc(c23)S1(=O)=O	none
CCCCn1cnc2c(c1=O)c1nc3ccccc3nc1n2CCc1ccc(OC)cc1	none
CCOc1ccc(C2=C(C(C)=O)Sc3nnc(C)n3N2C(C)=O)cc1	PV pol inh 79 (no result: Mtb MenB inh, MbtI inh)
O=C(NCc1cccnc1)/C(=C\c1cccc(Oc2ccccc2)c1)S(=O)(=O)c1ccccc1	none
CS(=O)(=O)c1ccc(F)cc1	none
COc1ccc([C@H]2NC(=O)C(=C=[N-])C(=O)[C@@H]2[n+]2ccccc2)cc1	PV pol inh 37 (no result: MbtI inh)
Cc1csc2nc(COc3ccc(NC(=O)COc4ccc(F)cc4)cc3)cc(=O)n12	none (no result: Mtb MenB inh, MbtI inh)
CC(C)(C)c1ncc(C(=O)O)cn1	none
COc1cccc(/C=C/C(=O)C2C(=O)c3ccccc3C2=O)c1	none
COC(=O)c1ccc2c(c1)N(C)S(=O)(=O)/C(=C\Nc1ccc(Cl)cc1)C2=O	none
CC(C)(C)NC(=O)CSc1nnc([C@H](Cc2ccccc2)NC(=O)OC(C)(C)C)o1	none (no result: MbtI inh)
CCCCN(CC)C(=O)CCn1c(=O)c2cccn2c2cccnc21	none (no result: Mtb MenB inh, MbtI inh)
O=S(=O)(N1CCCCC1)N1CCN(CC(O)COc2ccc3cc(Br)ccc3c2)CC1 (stereo not given)	none
Cc1ccc(Cn2c(CO)cnc2SCC(=O)Nc2ccc(C)c(Cl)c2)cc1	none (no result: Mtb MenB inh, MbtI inh)
CCC(=O)n1nc(-c2ccco2)nc1SCc1ccccc1	none
CCC(Sc1nc2c(c(=O)[nH]1)CCC2)C(=O)Nc1cccc(OC)c1 (stereo not given)	MbtI inh 96
Cc1cc(OC(=O)c2cc(-c3ccc4c(c3)OCCO4)on2)ccc1Cl	PV pol inh -17 (no result: Mtb MenB inh, MbtI inh)
c1ccc2c(c1)Nc1ccccc1S2	none
CSc1nc2c(sc(=S)n2-c2ccccc2C)c(=O)n1-c1ccccc1C	MbtI inh 62
COc1cc(NC(=O)C(C)(C)C)ccc1Br	none
COc1ccc(CC(=O)Nc2sc3c(c2C(=O)Nc2cccc(Cl)c2)CCCCC3)cc1	none (no result: Mtb MenB inh, MbtI inh)
CN1C(=O)NC(=O)/C(=C\C=C\c2ccccc2)C1=O	MbtI inh 84
NC(=O)c1cc(S(=O)(=O)NCc2ccc(Br)cc2)cs1	none (no result: Mtb MenB inh, MbtI inh)
N#Cc1c(-c2ccccc2)cc(-c2ccccc2)nc1SCC(O)CS(=O)(=O)Cc1ccccc1 (stereo not given)	PV pol inh 80.0 (no result: Mtb MenB inh, MbtI inh)
O=C1c2ccccc2C(=O)N1c1ccc(OC(F)(F)F)cc1	none
CC(C)CNc1n[nH]c(=S)s1	MbtI inh 96
CC1C(=O)NN=C1C(=O)N/N=C\c1cccnc1 (stereo not given)	Mtb MenB inh 35
CC1=NN(c2ccccc2)C(=O)C1C(=O)O (stereo not given)	none
O=C(O)CCC(=O)Nc1ccc(N2CCCCC2)c(C(=O)O)c1	none
Cc1ccc(Oc2ncccc2NC(=O)CSc2ccccn2)c2c1CCC2	none
O=C(CSC1=NCCN1)N1CCc2ccccc21	none (no result: Mtb MenB inh)
O=C(O)C1Nc2ccccc2C2C=CCC12 (stereo not given)	none (no result: MbtI inh)
Cc1ccc(N2C(=O)CC(NCc3ccc(S(N)(=O)=O)cc3)C2=O)cc1Cl (stereo not given)	none
O=C(Cc1nc2ccccc2s1)c1ccc(O)cc1O	none
O=C(Nc1ccccc1C(=O)O)c1ccccc1	MbtI inh 55 (no result: Mtb MenB inh, PV pol inh)
CSC1=C(C#N)C(=O)NC(c2ccc(Cl)cc2)S1 (stereo not given)	PV pol inh 88
CN(CC(=O)Nc1ccc(F)cc1)C(=O)CSc1ccc2c(c1)OCCO2	MbtI inh 98
COc1cccc(COCC(O)CN2CCC(C(N)=O)CC2)c1 (stereo not given)	MbtI inh 99
CN1C2CCC1CC(OC(=O)C1(c3ccccc3)CCCC1)C2 (stereo not given)	none
CNC(=O)Oc1c(Br)cc2sc(=O)oc2c1Br	MbtI inh 99.5
CCCc1n[nH]c(=S)s1	MbtI inh 89, PV pol inh 87
O=C(CCc1nc2cccnc2n1Cc1ccccc1)NCc1cccc(Cl)c1	none (no result: Mtb MenB inh, MbtI inh)
O=C(/C=C/c1c(Cl)nc2sccn12)NCC1CCCO1 (stereo not given)	none
CCCNC(=O)N(C)Cc1ccccc1	none (no result: MbtI inh)
NCCC(Cc1ccccc1)c1ccc2c(c1)OCO2 (stereo not given)	none (no result: MbtI inh)
O=C(CNc1nnnn1-c1ccccc1)Nc1ccc(F)c(F)c1F	none
NCC1OC(O[C@@H]2C(O)[C@H](OC3C(O)C(N)CC(N)C3OC3OC(CO)C(O)C(O)C3N)O[C@@H]2CO)C(N)C(O)C1O (stereo not given in full)	none
CCN(CC)c1ccc(C=C2C(=O)OC(c3ccccc3)OC2=O)cc1 (stereo not given)	none (no result: MbtI inh)
Nc1sc2c(c1C(=O)Nc1ccc(Cl)cc1)CCC2	PV pol inh 89 (no result: MbtI inh)
O=C(Cc1ccccc1)Nc1sc2c(c1C(=O)Nc1ccccc1Cl)CCCC2	PV pol inh 85 (no result: Mtb MenB inh, MbtI inh)
COC(=O)CCSc1ncnc2sc3c(c12)CCC3	none

Screening results (PubChem)
